The structures appear in SMILES notation. Hit rate of the full screen: of about 330,000 compounds, about 7,300 (2.2%) were called active. For the sample, actives were picked, then their nearest neighbours and some compounds at random. Unmarked numbers belong to inactive results.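 How the source made its calls: active means inhibition of at least 40%; inactive means the rest.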

This experiment is described as follows: growth inhibitors of tim10-1 mutant yeast, primary screen, luminescence, uHTS (AID 463190).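 Further: mutant grown at 25 °C; 0% = DMSO wells with yeast and 100% = wells holding no yeast.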 The conditions noted are these: S. cerevisiae tim10-1 ts strain growth, BacTiter-Glo, 24 h; at 20 µM; hits give high values.
`COC(=O)c1cc(NC(=O)CC2C(=O)NCCN2C(=O)c2ccc(F)cc2)cc(C(=O)OC)c1` (stereo not drawn): the inhibition is -15.9%.

With `COc1ccc(C(=O)C2CCCN(C(=O)c3cc4nc(C)cc(C)n4n3)C2)cc1F` (stereo not drawn), the inhibition is 26.4%.

`COc1ccc(S(=O)(=O)N2CCN(CC(=O)N3CCOCC3)CC2)cc1OC`: the inhibition was -6.09%.

Turning to `O=C(/C=C(O)/C=C/c1ccc(O)cc1)/C=C/c1ccc(O)cc1`, the inhibition is 4.38%.

As to `CCOC(=O)C1=C(c2ccccc2)NC(=O)NC1c1cc(OCC)c(O)c([N+](=O)[O-])c1` (stereo not drawn), the inhibition was -5.37%.

Regarding `CC(Cc1cccs1)NC(=O)c1cccc(Cl)c1` (stereo not drawn), the inhibition is 21.4%.

`COCCn1nnnc1CN1CCC(NC(=O)Nc2cccc(OC)c2)CC1`: the inhibition is -0.459%.

Consider `CCN(CC)C(=O)Oc1ccc(OC(=O)N(CC)CC)cc1`, for which the inhibition is 32.3%.

`O=C(CSc1nnc(CN2CCCC2)n1-c1ccc(F)cc1)c1ccc2c(c1)OCO2`: the inhibition is 14.8%.

For the compound `O=C1C(=O)N(CCN2CCOCC2)C(c2ccccn2)/C1=C(/O)c1ccc(Cl)cc1` (stereo not drawn), the inhibition is 13.6%.

Turning to `COC(=O)COc1ccc(C2NC(=O)NC(C)=C2C(=O)NCc2ccccc2)cc1OC` (stereo not drawn), the inhibition was 1.06%.

For the compound `COc1ccc(C(=O)c2c(C)oc3cc([N+](=O)[O-])c(O)c([N+](=O)[O-])c23)cc1`, the inhibition is 12.5%.

In the case of `O=C(c1ccco1)N1CCN(C(=O)c2cc(-c3ccccc3F)no2)CC1`, the inhibition was 26%.

Consider `CCn1cc(CNC(=O)c2cc([N+](=O)[O-])c(C)c([N+](=O)[O-])c2)cn1`, for which the inhibition is 14.3%.

In the case of `O=C(N/N=C/c1ccc([N+](=O)[O-])cc1)C(=O)N1CCCC1`, the inhibition is 17.3%.

Consider `COc1cc(C2C(C(=O)Nc3ccccc3OC)=C(C)Nc3ncnn32)ccc1O` (stereo not drawn), for which the inhibition is 8.15%.

As for `O=C(CN1CCN(c2ccc(F)cc2)CC1)Nc1cccc(C(F)(F)F)c1`, the inhibition was 41.1% (active).

As to `Cc1ccc(S(=O)(=O)N(C)C)cc1NC(=O)c1ccc(-n2cncn2)c([N+](=O)[O-])c1`, the inhibition was -0.831%.

`O=S(=O)(c1ccc(F)cc1)n1ccc(-c2cnc(-c3ccccc3)s2)n1`: the inhibition was 24.1%.

For the compound `CNS(=O)(=O)c1cccc(C(=O)OCCCC(=O)c2ccccc2)c1`, the inhibition was 3.9%.

In the case of `COC(=O)c1ccc(/C=C2/C(=O)Oc3ccccc32)cc1`, the inhibition is 39.9%.

As to `Oc1c(CN2CCN(c3ccc(F)cc3)CC2)cc(Cl)c2cccnc12`, the inhibition was 45.3% (active).

Take `Cc1cccc(C)c1NC(=O)CSc1nnc(-c2ccccc2)n1Cc1ccc2c(c1)OCO2`: the inhibition is 21.2%.

As for `CCCc1nnc(NC(=O)CCC(=O)NC2CC2)s1`, the inhibition was 10.7%.

For `Cc1cccc(C(=O)NCC(=O)OCC(=O)N2CC3(C)CC2CC(C)(C)C3)c1` (stereo not drawn), the inhibition was 15.2%.

`CN1c2ccccc2-c2nc3ccccc3n2C1c1ccco1` (stereo not drawn): the inhibition was 42.1% (active).

Regarding `O=C1OC(/C=C/c2ccccc2)=NC/1=C/c1ccco1`, the inhibition was 45.5% (active).

`NC(=O)c1sc2nc3c(c(-c4ccccc4)c2c1N)CCC3`: the inhibition was 41.3% (active).

On to `C[n+]1ccc(/C=C/c2c[nH]c3ccccc23)cc1`, for which the inhibition is 10.5%.

With `CC(C)(C)c1ccc(C(=O)NCc2nnc(SCC(=O)N3CCCc4ccccc43)n2-c2ccccc2)cc1`, the inhibition is 1.45%.

As to `COc1ccc(-c2cnc(SCCNC(=O)c3ccc4c(c3)OCO4)[nH]2)cc1`, the inhibition is -13.2%.

`O=c1nc2s/c(=C\c3ccco3)c(=O)n2nc1Cc1ccccc1`: the inhibition was 63% (active).

`O=C1c2cccc3c([N+](=O)[O-])ccc(c23)C(=O)N1CC1CCCO1` (stereo not drawn): the inhibition was 71.2% (active).

Consider `CNC(=O)C1CC(=O)N(Cc2ccc3c(c2)OCO3)C(=Nc2ccc(F)cc2)S1` (stereo not drawn), for which the inhibition is -3.7%.

Regarding `CN(Cc1c(F)cccc1Cl)S(=O)(=O)c1cccs1`, the inhibition is -0.379%.

As for `O=C(NOCc1ccccc1)c1cccc([N+](=O)[O-])c1`, the inhibition was 21.3%.

As to `CN(C)S(=O)(=O)c1ccc(C(=O)NCC2(N3CCOCC3)CCCCC2)cc1`, the inhibition was -9.36%.

Consider `O=S(=O)(c1ccc(F)cc1)N1CCN(C(=S)NC2CCCC2)CC1`, for which the inhibition is 16%.

For the compound `O=C(Nc1ccc2cn[nH]c2c1)c1ccc(S(=O)(=O)N2CCOCC2)cc1`, the inhibition is -2.72%.

`COCCNC(=S)N/N=C/c1c(C)[nH]c2ccccc12`: the inhibition is 16.2%.

In the case of `CSc1ccccc1NC(=O)COC(=O)CCCOc1ccc(C)cc1`, the inhibition was 7.06%.

Consider `Cn1cccc1/C=N/NC(=O)CNc1cccc2ccccc12`, for which the inhibition is 13.6%.

As for `Cn1c(=O)c2c(ncn2CC(COCc2ccccc2Cl)OCc2ccccc2Cl)n(C)c1=O` (stereo not drawn), the inhibition was 19.9%.

Take `Cc1cccc(N=Nc2c(C)[nH]n(-c3ccccc3)c2=O)c1`: the inhibition was 20.1%.

As to `N#Cc1ccc(CSc2nnc3ccccn23)cc1`, the inhibition is 21.5%.

Regarding `COc1ccc(CCC(=O)c2ccc(OC)cc2)cc1`, the inhibition is 5.98%.

`Cc1occc(=O)c1OCc1ccc(F)cc1`: the inhibition was 1.21%.

`CCOc1ccc(C2C(C#N)=C(N)N(N(C)C)C3=C2C(=O)CCC3)cc1` (stereo not drawn): the inhibition was 12.1%.

Take `O=c1[nH]cnc2c1c(-c1ccccc1)cn2-c1ccc(F)cc1`: the inhibition is 34.1%.

On to `O=C(NCCc1ccc(F)cc1)c1ccc(S(=O)(=O)N2CCCCC2)cc1`, for which the inhibition is 41.8% (active).

On to `CCc1[nH]nc(C(=O)N2CCCC(CO)(Cc3ccc(F)cc3F)C2)c1C` (stereo not drawn), for which the inhibition was 24.1%.

Take `COc1cc(Cl)c(C)cc1NC(=O)CSc1nnc(-c2ccco2)n1CC(C)C`: the inhibition is 42.7% (active).

Turning to `COc1ccc(-c2oc3ncn(Cc4ccco4)c(=N)c3c2-c2ccc(OC)cc2)cc1`, the inhibition is 41.7% (active).

Consider `CC(=O)Nc1ccccc1OC(=O)N1CCOCC1`, for which the inhibition is -3.71%.

As to `Cc1cc(C)cc(NC(=O)c2cccc(NC(=O)C3C4CC5OC(=O)C3C5C4)c2)c1` (stereo not drawn), the inhibition was 4.38%.

For the compound `COc1ccc(C)cc1Nc1n[n+](-c2ccccc2)c(-c2cccc(Cl)c2Cl)s1`, the inhibition is 22.9%.

As to `CCN(CC)CCN(C(=O)c1cccc([N+](=O)[O-])c1)c1nc2ccc(OC)cc2s1`, the inhibition was 12.5%.

Regarding `COc1ccc(NC(C)=O)cc1NC(=O)CN1CCN(C2c3ccccc3-c3ccccc32)CC1`, the inhibition was 41.6% (active).

For `Nc1c(C(=O)O)cnn1-c1ccccc1`, the inhibition was 2.2%.

With `CCOC(=O)C1CCN(C(=O)c2ccccc2N(C)S(=O)(=O)c2ccccc2)CC1`, the inhibition was 25%.

Consider `COC(=O)c1cc(S(=O)(=O)N2CCN(c3cc(C)ccc3C)CC2)c[nH]1`, for which the inhibition was 41.6% (active).

With `CC(C)(C)n1c(=O)[nH]c2c(c1=O)CCC2`, the inhibition is -3.65%.

Regarding `O=C(CC(O)(C(F)(F)F)C(F)(F)F)Nc1ccc(Cl)c(Cl)c1`, the inhibition is 85.2% (active).

For `Cc1ccc(NC(=S)N/N=C2/CCCc3c(C)cc(C)cc32)cc1`, the inhibition was 9.99%.

In the case of `N/C(=N\S(=O)(=O)c1cc(C(F)(F)F)cc(C(F)(F)F)c1)c1cccs1`, the inhibition was 5.1%.

As for `O=C(CCNS(=O)(=O)c1ccccc1C(F)(F)F)NCc1ccc2c(c1)OCO2`, the inhibition is 23.1%.

For the compound `Cc1oc(C(N)=O)cc1COc1ccc(C(N)=O)cc1`, the inhibition is -9.15%.

As to `Cc1ccc(Oc2nc(-c3ccccn3)nc3ccccc23)cc1`, the inhibition is 44.9% (active).

As for `CCc1cccc(CC)c1NC(=S)NCc1ccc2[nH]c(C)cc2c1`, the inhibition was 48.6% (active).

Consider `Cc1ccc(C(=O)O/N=C(\N)c2ccccn2)cc1Cl`, for which the inhibition is 26.8%.

For `COc1ccc2nc(NC(=O)[C@@H]3CCCN3C(=O)c3cccs3)sc2c1`, the inhibition is 45.4% (active).

Regarding `Cc1nonc1OCCn1nnnc1N`, the inhibition was 4.98%.

Turning to `CCN1/C(=C\c2ccc3ccccc3[n+]2CC)Sc2cc(C)ccc21`, the inhibition was 65.2% (active).

`O=C(CSc1nc(Nc2ccccc2)nc(N2CCOCC2)n1)Nc1cc(Cl)ccc1O`: the inhibition was -0.275%.

In the case of `O=C(O)c1cccnc1Sc1ncnc2sc3c(c12)CCC3`, the inhibition is -4.59%.

On to `Cn1c(=O)c2c(nc(SCC(=O)Nc3ccccc3N3CCCCC3)n2C)n(C)c1=O`, for which the inhibition was -4.92%.

For `Nc1ccc(-c2nnc(-c3ccc(-c4ccccc4)cc3)o2)cc1`, the inhibition was 45.9% (active).

As to `FC(F)(F)c1cccc(-c2cc3ccccc3nc2N2CCCC2)c1`, the inhibition was -16.8%.

As to `CCOC(=O)c1nnn(-c2nonc2OC)c1-c1ccccc1`, the inhibition was 15.2%.

In the case of `COc1ccccc1N1CCN(C(=O)c2cc3c(-c4ccc(Cl)cc4)nn(C)c3s2)CC1`, the inhibition is 15.4%.

For the compound `OCC[C@H]1C[C@H](O)[C@@H](O)[C@]2(Cc3ccccc3CO2)O1`, the inhibition is 19%.

Turning to `COc1ccccc1-c1cnn2c(N3CCOCC3)cc(C)nc12`, the inhibition was 4.69%.

In the case of `COc1ccccc1NC(=O)C1=C(C)Nc2nnnn2C1c1cccc(Br)c1` (stereo not drawn), the inhibition is 42.4% (active).

With `CCOC(=O)C/C(C)=N\Nc1ccc([N+](=O)[O-])cc1[N+](=O)[O-]`, the inhibition is 44.5% (active).

`O=C(CCCOc1ccc(Cl)cc1Cl)NNC(=O)C1CCC1`: the inhibition is 5.85%.

As for `CCC1(CC)Cc2ccccc2-c2nc(CCl)[nH]c(=O)c21`, the inhibition was 27.6%.

Take `Cc1ccc2c(c1)c1ncn(CCC3=CCCCC3)c(=O)c1n2C`: the inhibition was 22.5%.

For `O=c1cccc(-c2ccc(Br)cc2)o1`, the inhibition is 4.04%.

With `O=C(CSc1ncn[nH]1)N/N=C/c1ccc(F)cc1`, the inhibition was -11.2%.

As to `CN1CN(C)c2ccc([N+](=O)[O-])c3cccc1c23`, the inhibition was 9.35%.

For the compound `CCCCN=C1N/C(=C\c2ccco2)C(=O)N1c1ccccc1`, the inhibition was 28%.

For the compound `O=C(c1cn2ccccc2n1)N1CCc2c([nH]c3ccccc23)C1c1ccccn1` (stereo not drawn), the inhibition was 22.4%.

As for `O=C(COC(=O)CCc1ccc(S(=O)(=O)N2CCOCC2)cc1)Nc1cccc(Cl)c1`, the inhibition is 5.19%.

In the case of `CCNc1nc(NCC)nc(N(C)n2cnnc2)n1`, the inhibition is 13.1%.

For `Cc1ccc(C(=O)CCC(=O)N(C)CC(=O)Nc2c(Cl)cccc2Cl)cc1`, the inhibition is 97.9% (active).

For the compound `CCOc1ccc(NC(=O)c2ccccc2NS(C)(=O)=O)cc1`, the inhibition was -4.15%.

As for `CN(C)c1ccc(/C=C/C(=O)c2ccc(C(C)(C)C)cc2)cc1[N+](=O)[O-]`, the inhibition was 27.1%.

Turning to `O=S(=O)(O)CCN1CCOCC1`, the inhibition is 6.54%.

These data come from PubChem BioAssay AID463190 (Sanford-Burnham Center for Chemical Genomics, 2010).
